Screening data from PubChem.
IDE inh: inhibitors of human insulin-degrading enzyme in cells; inhibition, % at 5.59 µM; HEK cells, FAbetaB cleavage, fluorescence polarization; actives 0.41% (n = 320,000); AID 434962;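 active means percent inhibition above the average of all tested compounds plus 3 SD, set per screening campaign, cut at about 16% in these data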;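 further: IDE supplied by intact live HEK cells; FP after avidin binding of uncleaved biotin substrate so inhibition keeps polarization high; 0% = DMSO wells and 100% = 60 µM reference IDE inhibitor Ii1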
Target sequence (P14735 whole entry, looked up): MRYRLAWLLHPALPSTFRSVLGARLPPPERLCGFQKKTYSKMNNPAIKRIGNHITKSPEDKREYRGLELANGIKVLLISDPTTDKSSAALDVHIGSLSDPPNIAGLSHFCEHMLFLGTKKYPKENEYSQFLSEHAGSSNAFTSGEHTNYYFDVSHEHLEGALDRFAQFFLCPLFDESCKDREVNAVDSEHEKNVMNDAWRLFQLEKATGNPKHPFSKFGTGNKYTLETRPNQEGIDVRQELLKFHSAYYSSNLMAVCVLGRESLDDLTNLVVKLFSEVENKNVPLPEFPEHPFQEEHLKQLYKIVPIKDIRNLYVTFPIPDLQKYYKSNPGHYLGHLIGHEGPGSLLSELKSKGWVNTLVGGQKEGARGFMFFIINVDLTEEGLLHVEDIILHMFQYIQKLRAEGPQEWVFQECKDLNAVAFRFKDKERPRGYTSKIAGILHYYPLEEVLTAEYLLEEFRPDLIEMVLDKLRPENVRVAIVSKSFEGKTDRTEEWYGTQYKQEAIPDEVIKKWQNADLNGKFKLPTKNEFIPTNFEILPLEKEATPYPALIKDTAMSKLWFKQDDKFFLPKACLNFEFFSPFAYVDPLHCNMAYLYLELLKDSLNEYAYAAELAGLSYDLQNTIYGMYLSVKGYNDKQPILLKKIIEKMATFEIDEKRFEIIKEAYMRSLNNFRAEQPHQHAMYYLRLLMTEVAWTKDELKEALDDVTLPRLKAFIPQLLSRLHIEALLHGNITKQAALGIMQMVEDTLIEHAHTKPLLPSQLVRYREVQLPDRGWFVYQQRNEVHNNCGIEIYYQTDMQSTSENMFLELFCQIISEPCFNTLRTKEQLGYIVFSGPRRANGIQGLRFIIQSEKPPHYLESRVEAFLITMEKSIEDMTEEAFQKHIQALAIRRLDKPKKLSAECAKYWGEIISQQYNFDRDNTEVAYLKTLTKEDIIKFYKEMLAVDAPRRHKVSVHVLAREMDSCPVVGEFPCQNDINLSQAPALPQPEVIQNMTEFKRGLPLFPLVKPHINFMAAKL
HDAC3 inhib: inhibitors of human histone deacetylase 3. O15379. recombinant HDAC3, fluorogenic peptide/trypsin coupled, fluorescence. inhibition, % at 8.3 µM. actives 0.15% (n = 320,000). AID 2718; in the data active means inhibition above about 26%, passing the limit was not always enough
IDE act: boosts human insulin-degrading enzyme activity in HEK cells; FAbeta-B cleavage, fluorescence polarization; 0% vehicle, 100% cell-free pure enzyme wells; activation, % at 5.96 µM; actives 0.073% (n = 340,000); P14735;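 active means activation above the mean of all tested compounds plus 3 SD, set per screening campaign, cut at about 17% in these data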
SUMO Mot1 rescue: blocks SUMOylation pathway, rescuing yeast Mot1-301 growth; S. cerevisiae Mot1-301 growth rescue, ATP luminescence, 38.5C; percent above DMSO median, 100 means doubled; growth rescue, % at 18.8 µM; actives 1% (n = 320,000); AID 2716;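 active means every valid replicate shows activation above 250% relative to neutral control wells; inactive means the rest, any valid replicate at or below 250%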;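 further: OY570 slx delta 5 strain wells were the positive control but not used for scaling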
LANA-H2A inh: blocks KSHV LANA binding to histone H2A/H2B. inhibition, % (concentration not given with the values). AID 2629. actives 0.6% (n = 320,000). cell-free LANA-H2A/H2B peptide, fluorescence polarization. Q9QR71; in the data active means inhibition mostly above about 10%, no sharp cut-off; inactive means mostly below about 6.7%
* hit, by the source's call; i = inactive; . = not tested or not shown; + = active, no number. This is a sample that favours compounds with a hit; in the whole collection about 2.1% have one here.

SMILES | IDE inh | HDAC3 inhib | IDE act | SUMO Mot1 rescue | LANA-H2A inh
O=C(COC(=O)Cn1cnc2ccccc2c1=O)Nc1ccccc1OC(F)F | -2.2 | 3.5 | 3.6 | -21.4 | -0.8
CCOC(=O)c1sc2nc3c(SCC(=O)O)cc(C(=O)c4cc(F)ccc4O)cn3c(=O)c2c1C | 3.7 | 5.3 | 5.9 | -9.1 | 21.6*
CC(C)(C)C(=O)NCC12C=CC(O1)C1C(=O)N(c3ccccc3)C(=O)C12 (stereo not given) | 9.7 | -0.7 | 3.6 | 12.5 | 2.8
COc1ccc(C[C@H](N)C(=O)N[C@H]2[C@@H](O)[C@H](n3cnc4c(N(C)C)ncnc43)O[C@@H]2CO)cc1 | 8.7 | 0.0 | 4.8 | 5.1 | -0.2
COc1cc(OC)cc(C(=O)N[C@H](C(=O)Nc2cccc(S(=O)(=O)N3CCCC3)c2)C(C)C)c1 | -10.3 | 4.0 | 3.0 | 720.3* | 0.9
CCN(CC)S(=O)(=O)c1ccc(C(=O)NCC(=O)NCCCc2ccccc2)cc1 | . | . | 6.8 | . | .
CS(=O)(=O)Nc1ccc([N+](=O)[O-])cc1Oc1ccccc1 | 3.0 | 7.2 | 2.2 | 6.2 | 32.1*
COc1ccc(/C=C(\NC(=O)c2ccccc2)C(=O)NCc2cccnc2)cc1 | 5.0 | 4.8 | 2.4 | 269.9* | 2.6
COc1cc(NC(=S)N2CCN(C(=O)c3ccco3)CC2)c(OC)cc1Cl | -4.2 | 13.0 | -7.1 | . | -0.7
NC(=O)c1cc2c(s1)-c1cc(Cl)ccc1SC2 | 4.2 | -9.5 | 1.0 | 351.1* | -3.6
CCn1c(=O)c2ccccc2n2c(SCC(=O)N3CCc4ccccc4C3)nnc12 | -1.7 | -5.1 | -2.1 | 15.9 | -0.7
CCOC(=O)C1=C(C)NC(=S)NC1c1ccc(-c2ccc(Cl)cc2)o1 (stereo not given) | 2.4 | 0.0 | -9.7 | 6.7 | -5.6
CCCCn1nc2cc(C(=O)NCCCCc3ccccc3)ccc2c1OCC | 7.7 | -5.1 | 20.6* | 7.2 | 8.2
CCOC(=O)C1CCN(C(=O)CCC(=O)NNc2nc3ccccc3c3nc(C)nn23)CC1 | 1.9 | 7.6 | 1.3 | 9.9 | -4.9
CC(CN)(NS(=O)(=O)c1ccccc1)c1ccccc1 (stereo not given) | . | -3.7 | 4.3 | -9.7 | 6.2
O=C(CCCN1C(=O)c2cccc3cccc(c23)C1=O)N1CCN(c2ccccc2O)CC1 | 4.7 | -5.4 | -2.8 | -8.5 | 0.4
CC(C)C[C@H](NC(=O)c1nc[nH]c1C(=O)NCc1ccccc1)C(=O)OC(C)(C)C | -0.1 | 39.8* | 11.2 | -3.5 | 1.8
Cn1c(N)c(C(=O)COC(=O)C2=NNC(=O)CC2)c(=O)n(C)c1=O | -2.1 | . | 1.2 | -22.6 | -0.4
COc1ccc(CN(C)C(=O)C23CC4CC(CC(C4)C2)C3)c(OC)c1 | -6.5 | -4.6 | 3.3 | 328.4* | -3.3
COC(=O)[C@@]12CCCN1[C@H](c1ccc(-c3cccc(Cl)c3)c(OC)c1)[C@H]1C(=O)N(C)C(=O)[C@H]12 | 0.7 | 4.8 | -5.7 | 178.4 | 1.3
COc1cc(/C=C2\N=C(C)OC2=O)cc(OC)c1OC | -9.6 | 36.1* | -3.6 | 245.2 | 1.6
O=C(CC(c1ccccc1)(c1ccccc1)c1ccccc1)N[C@@H](Cc1ccccc1)C(=O)O | -2.2 | -1.1 | 6.7 | 0.7 | 16.1*
OC1(c2cccc(C(F)(F)F)c2)CCN(c2ncnc3c2[nH]c2ccc(F)cc23)CC1 | . | . | -18.4 | . | .
COc1cc2[nH]c(=O)n(C3CCCCC3)c(=O)c2cc1OC | -5.6 | 5.7 | 3.6 | 3.9 | 4.9
Cc1cccc(Nc2ccccc2C(=O)O)c1C | 3.0 | . | 5.0 | -14.3 | 1.5
COc1cc(CNC(=O)c2nc(Cn3nc(C)c(Br)c3C)no2)cc(OC)c1 | 1.6 | 3.9 | -0.7 | 5.0 | 3.8
O=C(c1cc(=O)[nH]c2ccccc12)N(Cc1nnc(-c2ccccc2Cl)o1)C1CC1 | 1.4 | -5.3 | -1.7 | 68.2 | -5.3
CS(=O)(=O)c1cccc(C(=O)Oc2ccccc2)c1 | -1.0 | 3.9 | 1.6 | 210.5 | 37.8*
CC[C@H]1c2[nH]c3ccccc3c2C[C@H]2C(=O)N(c3ccc(F)cc3)C(=O)N21 | 4.3 | 5.0 | 0.2 | 21.3 | +
COC(=O)CSc1nnc(CCc2ccccc2)n1C | 1.2 | -0.9 | 1.4 | i | 11.3*
